# Tg IFNy HTS: inhibitors of Toxoplasma gondii growth with IFN-gamma | Toxoplasma gondii growth in IFN-gamma-treated host cells; stronger effect = lower value | activity change, negative = inhibition, % (concentration not given with the values) | actives 3.8% (n = 69,000) | AID 1259416; in the data active = activity change below about -70%, passing the limit was not always enough;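 also: host cells are HeLa cells infected with Toxoplasma gondii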
# An asterisk follows results filed as active; i = inactive; ! = not confirmed by another sample. The sample as a whole holds a higher share of hits than the screen did.
SMILES,Tg IFNy HTS
Cc1cc(C)c(S(=O)(=O)N2CCC3(CC2)NCCN=C3NC2CCCCC2)cc1C,-37.9
CC(=O)c1cnc2nc(-c3ccncc3)nn2c1C,13.0
COc1ccc2c(c1)NC1(CCN(C(=O)Nc3cc(F)ccc3F)CC1)c1cccn1-2,189.9
CSc1cccc(Nc2nc(-c3nnc(-c4ccc(F)cc4)o3)nc3ccccc23)c1,52.7
CC(C)CCN1c2nc(Nc3cc(F)c(O)c(F)c3)ncc2N(C)C(=O)C1C (stereo not given),-83.6*
CNC(=O)CN1CCOCC2(CCCN(C(=O)c3ccn(C)n3)C2)C1 (stereo not given),0.7
Cc1ccc(S(=O)(=O)NCCc2csc(-c3ccc(Cl)cc3)n2)c(C)c1,18.0
NC(=S)N/N=C/c1ncccc1N,-79.7*
CCOc1ccc2[nH]c(=O)c(CNCCO)cc2c1,-101.1*
COC(=O)c1cc2c(cc1NC(=O)c1nc(-c3ccc(C)cc3)n3c1CCCCC3)OCO2,283.9
CCOc1ccccc1-c1nc(Cn2nnc(C(=O)Nc3cccc(Cl)c3)c2C)c(C)o1,321.4
COc1cc(NC(=O)c2cncc(Br)c2)c(OC)cc1Cl,3.5
Cc1cc(C)n(C2CCN(C(=O)c3cc(COc4ccccc4)[nH]n3)C2)n1 (stereo not given),-1.8
COc1ccc(CNc2nc(-c3nnc(-c4cccc(C)c4)o3)nc3ccccc23)cc1,108.8
COc1ccccc1-c1ccc2c(c1)O[C@H](CN(C)CC1CCOCC1)[C@@H](C)CN([C@H](C)CO)S2(=O)=O,-52.1
CCC1CCCCN1C(=O)CCNc1c(-c2ccccc2OC)nc2cnccn12 (stereo not given),37.8
COc1ccc(-c2nc3c(s2)CN(C(=O)Nc2cc(C)ccc2C)CC3)cc1,77.6
COc1ccccc1/C=C/c1nn2c(COc3ccc(F)cc3)nnc2s1,-90.6*
Cc1noc(C)c1C(=O)NCc1ccc(-c2csnn2)cc1,17.9
O=C(O)C1CC2(CCNCC2)CN1Cc1ccccc1OCCO (stereo not given),-45.2
CCOC(=O)c1cc(C(=O)OC)c(C)nc1N1CCCN(Cc2ccc(F)cc2)CC1,-76.7*
CCOc1ccc(Nc2nc3ccccc3nc2Nc2ccc(OCC)cc2)cc1,-100.0*
Fc1cccc(CN2CCN(CC3CCOC3)CC2)c1 (stereo not given),-1.7
CC(C)(C)c1ccc(C(O)CCCN2CCC(C(O)(c3ccccc3)c3ccccc3)CC2)cc1 (stereo not given),-91.2*!
Cc1nc(C)c(CC(=O)N2CCCC(COc3ccc(F)cc3)C2)s1 (stereo not given),-25.1
SMILES,Tg IFNy HTS
CCOc1ncccc1-c1ccc(C)nc1N,-90.0*
COc1ccc(-c2nc(CCNC(=O)c3cccs3)cs2)cc1OC,i
CS(=O)(=O)N1CCc2ccc(=O)n(CC3CCOCC3)c2CC1,6.2
Cc1nc(-c2ccc(F)cc2)sc1CCNC(=O)Cc1ccc(F)cc1,-10.9
C#Cc1cccc(Nc2ncnc3cc(OCCOC)c(OCCOC)cc23)c1,-46.9
O=C(NC(Cc1cccs1)c1nccs1)c1cccnc1 (stereo not given),-66.9
CCOC(=O)c1nc(-c2cccc(-n3cccc3)c2)no1,-17.8
CN(C)C(=O)COCc1noc2c1CN(Cc1ccoc1)CC2,-0.6
N#CC1(C(=O)N2CCC(F)(F)C3(CCN(c4cnccn4)C3)C2)CC1 (stereo not given),-46.6
CC(NC(=O)C1(Oc2ccc(Cl)cc2)CCNCC1)c1cnn(C)c1 (stereo not given),-11.4
COC(=O)C(Cc1ccc(OCCn2c(=O)sc3cc(C(=O)c4ccccc4)ccc32)cc1)C(=O)OC,-86.7*
c1ccc(-c2nc(C3COCCN3)cs2)cc1 (stereo not given),37.8
CS(=O)(=O)N1CCN(c2ccc3ccc(C(=O)NCC(F)(F)F)cn23)CC1,50.8
CCOC(=O)c1nc(Nc2cc(C)c(Cl)cc2OC)c2ccccc2n1,-43.5
CC(C)c1cc(C(=O)N(C)CCC(O)c2ccccc2)n(C)n1 (stereo not given),2.8
COc1cccc(C(=O)NCCc2csc(-c3cccc(C)c3)n2)c1,365.9
COc1ccccc1CNC(=O)Cn1c(=O)ccc2cc(S(=O)(=O)N3CCC(C)CC3)ccc21,-33.4
FC(F)(F)c1ccc2nc(SCc3cc(Cl)cc4c3OCOC4)[nH]c2c1,-80.7*
Cc1cccc(CCNc2cc(C)nc3ncnn23)c1,3.0
CCN1CCC2(CC1)OC(=O)C(C)=C2C(=O)NCCCN1C(C)CCCC1C (stereo not given),-1.2
O=C(Nc1ccccc1)OCCCCCOC(=O)Nc1ccccc1,-18.5
O=C(CCn1ccccc1=O)N1CCC2(CCCO2)CC1,-59.6
O=C(CCSc1ccc2c(c1)OCCO2)NCCN1CCOCC1,0.4
COc1cccc(C(=O)N2CCC(CO)(Cc3ccccc3)CC2)c1OC,-0.9
Cc1nn(C)c(Cl)c1CN1CCN(c2nnc(C(F)(F)F)s2)CC1,-1.2
SMILES,Tg IFNy HTS
Cn1ccn2ncc(C(=O)NCCSc3ccccn3)c12,6.3
Fc1ccc([C@@H]2CCNC[C@H]2COc2ccc3c(c2)OCO3)cc1,-34.9
O=c1[nH]cc(Nc2ccccc2)c(=O)[nH]1,27.3
CN1CC(=O)N2C[C@H](NC(=O)CCc3cccnc3)C[C@H]2C1=O,22.9
Cc1ccccc1-c1nc(Cn2nnc(C(=O)Nc3ccc(Br)cc3)c2C)c(C)o1,2.5
Cc1ccc2c(c1C)-n1cccc1C1(CCN(S(=O)(=O)c3c(C)noc3C)CC1)N2,-26.5
CN1[C@@H]2CC[C@@H]1CC(OC(c1ccccc1)c1ccccc1)C2 (stereo not given in full),2.6
Cc1cc(C(F)(F)F)n2nc(C3CCCCN3S(=O)(=O)c3ccc(F)cc3)cc2n1 (stereo not given),-3.4
NC(=O)c1sc(-c2ccsc2)cc1NC(=O)c1cccs1,-42.3
COc1ccccc1CN(Cc1nc2ccccc2n1C)C1CC1,-2.4
CCOC(=O)c1sc(-c2ccccc2)nc1CSc1ccccn1,57.6
COc1ccc(-c2nc(NCCCc3ccccc3)c3ccccc3n2)cc1,-50.3
COc1ccc(OC)c(NC(=O)N2CCC3(CC2)Nc2cc(C)ccc2-n2cccc23)c1,224.7
COc1ccc(S(=O)(=O)N(C)C[C@@H]2OCCCC[C@H](C)Oc3ccc(NC(=O)Cc4ccccc4)cc3C(=O)N([C@H](C)CO)C[C@H]2C)cc1,-27.9
O=C(NCCC1=CCCCC1)c1nc(Nc2ccccc2)c2ccccc2n1,-76.4*
COCCc1ncc(CN(Cc2ccncc2)Cc2ccc3c(c2)OCO3)cn1,-71.3*
COc1ccc(-c2coc3cc(O)ccc3c2=O)c(O)c1O,17.7
N#Cc1c(N2C(=O)C3C4c5ccccc5C(c5ccccc54)C3C2=O)sc2c1CCC2 (stereo not given),-78.8*
CCOc1ccc(C(=O)N(C)Cc2cccc3cnccc23)o1,10.6
O=C(c1csc(N2CCN(c3ccccc3)CC2)n1)N1CCC(N2CCCCC2)CC1,0.6
CCOC(=O)c1nc(Nc2ccc(OC)c(Cl)c2)c2ccccc2n1,-76.9*
COc1ccc2c(c1)NC1(CCN(S(=O)(=O)c3ccc(Cl)c(Cl)c3)CC1)c1cccn1-2,32.2
CN(Cc1ccco1)Cc1cnc2n1CCN(S(C)(=O)=O)CC2,6.1
O=C(NC1CCC1)C1CC12C(=O)Nc1ccccc12 (stereo not given),17.6
c1cc2c(cc1N1CCC(NCCN3CCCCC3)CC1)OCO2,-2.6
SMILES,Tg IFNy HTS
CO[C@H]1CN(C)C(=O)c2cc(NC(=O)c3cnccn3)ccc2OC[C@H](C)NC[C@@H]1C,173.2
O=C(c1cccc(Cl)c1)N1CCc2c([nH]c3ccccc23)C1c1cccnc1 (stereo not given),-81.8*
CCn1nnc2c1CCN(C(=O)CC1=CCCCC1)C2COC (stereo not given),-16.3
Cc1cc(C)n2ncc(CN(Cc3noc(C)n3)C(C)C)c2n1,1.1
CCc1cccc(NC(=O)c2c(O)c3cccnc3n(-c3cccc(OC)c3)c2=O)c1,89.0
Cc1nn(-c2ccccc2)c(Cl)c1C(=O)Oc1ccc(OCc2ccccc2)cc1,-97.4*
